Measured values from PubChem BioAssay.
Entries with a potency or affinity are not part of this list. Calls of active or inactive are those of the source.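 The calls were made as follows, unless noted: active = a dose-response fit showing signal loss, with half-maximal concentration no higher than twice the top tested dose; inconclusive = flat fit between 30% and 70% signal loss, or poor fit; inactive = the rest.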

experiment: C. neoformans lysis by adenylate kinase leakage – AK release luminescence, cherry-picks, dose response (AID 687000;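 active = fitted dose curve reaches 40% lysis signal rise at or below the highest valid concentration tested for that sample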;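 also: luminescent detection of adenylate kinase leaking from lysed yeast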); settings: 4 h, 100% = twice the neutral-control signal; series mostly up to 15 µM

Structure (SMILES)	outcome
C[C@H]1CN([C@@H](C)CO)C(=O)Cc2cc(NC(=O)C3CC3)ccc2O[C@H]1CN(C)Cc1ccc(-c2ccccc2)cc1	inactive
Cc1cccc(C)c1NC(=O)C(C)N1CCCCC1 (stereo not drawn)	inactive
COc1ccc(CN(C)C[C@H]2OCCCC[C@@H](C)Oc3ccc(NC(=O)c4ccccc4)cc3C(=O)N([C@H](C)CO)C[C@@H]2C)cc1	inactive
C[C@H](CO)N1C[C@H](C)[C@H](CN(C)CC2CCCCC2)Oc2ccc(NC(=O)Nc3ccc4c(c3)OCO4)cc2C1=O	inactive
COc1cccc(S(=O)(=O)N2C[C@@H](O)COC[C@H]3O[C@H](CC(=O)N4CCN(C)CC4)CC[C@@H]32)c1	inactive
COCC(=O)N(C)C[C@@H]1Oc2ncc(C#CCC3CCCC3)cc2C(=O)N([C@@H](C)CO)C[C@H]1C	inactive
C[C@H](CO)N1C[C@H](C)[C@H](CN(C)Cc2ccncc2)Oc2ccc(NC(=O)CCC(F)(F)F)cc2C1=O	inactive
Cc1ccc(C)c(NC(=O)C2CCCN2C(=O)NC2CCCCC2)c1 (stereo not drawn)	inactive
CO[C@H](CN(C)Cc1cc(F)ccc1F)[C@@H](C)CN([C@@H](C)CO)S(=O)(=O)c1ccc(F)cc1	inactive
CC(=O)NC[C@H]1[C@@H](c2ccc(C3=CCCC3)cc2)[C@@H](CO)N1C(=O)NC(C)C	inactive
C[C@H](CO)N1C[C@H](C)[C@H](CN(C)S(=O)(=O)c2ccccc2)Oc2ccc(NS(=O)(=O)c3ccc(F)cc3)cc2C1=O	inactive
CCOc1cc(/C=N/NC(=O)CCCC(=O)NC2CCCCC2)ccc1O	inactive
CN1C(=O)N[C@@H]2c3ccccc3O[C@@]1(C)[C@@H]2COC(=O)c1ccccc1	inactive
CCS(=O)(=O)N1CCCCN2[C@H](C1)[C@@H](c1ccc(-c3ccc(C#N)cc3)cc1)[C@@H]2CO	inactive
CO[C@H]1CN(C)C(=O)c2cc(NC(=O)c3ccccc3F)ccc2OC[C@H](C)N(C(C)=O)C[C@H]1C	inactive
COc1ccc(NC(=O)N(C)C[C@H]2OCCCC[C@@H](C)Oc3ccc(NC(=O)c4ccccc4)cc3C(=O)N([C@@H](C)CO)C[C@H]2C)cc1	inactive
Cc1ccc(N(CC(N)=O)S(=O)(=O)c2ccc(F)cc2)cc1	inactive
O=C(CSc1ncnc2c1cnn2-c1ccccc1Cl)N1CCN(C(=O)c2ccco2)CC1	inactive
C[C@@H](NC(=O)C[C@H]1CC[C@@H](NC(=O)Cc2ccccn2)[C@@H](CO)O1)c1ccccc1	inactive

experiment: viability loss in HepG2 hepatoma cells – cell-based, cherry-picks, set 2, cytotoxicity control, dose response (AID 687002); settings: ATP luminescence (CellTiter-Glo), 48 h; series mostly up to 26 µM

Structure (SMILES)	outcome
C[C@H]1CN([C@@H](C)CO)C(=O)c2cc(NS(=O)(=O)c3ccc(F)cc3)ccc2O[C@@H]1CN(C)S(=O)(=O)c1ccccc1	inactive
Cc1noc(C)c1S(=O)(=O)Nc1ccc2c(c1)C(=O)N([C@H](C)CO)C[C@@H](C)[C@H](CN(C)Cc1ccccc1)OCCCC[C@H](C)O2	inactive
CC(C)NC(=O)N(C)C[C@@H]1OCCCC[C@@H](C)Oc2ccc(NC(=O)c3ccccc3)cc2C(=O)N([C@H](C)CO)C[C@H]1C	inactive
CCS(=O)(=O)NCC[C@@H]1CC[C@@H](NS(=O)(=O)c2cccc(F)c2)[C@@H](CO)O1	inactive
O=C(C[C@H]1C=C[C@H](NC(=O)C2CCC2)[C@@H](CO)O1)NC1CCC1	inactive
CCCNC(=O)Nc1ccc2c(c1)C(=O)N(C)C[C@H](OC)[C@@H](C)CN(Cc1cccnc1)[C@H](C)CO2	inactive
Cc1cccc(C)c1NC(=O)C(C)N1CCCC1 (stereo not drawn)	inactive
O=C(NC(=S)Nc1ccc(CN2CCOCC2)cc1)c1ccc([N+](=O)[O-])cc1	inactive
CO[C@@H]1CN(C)C(=O)c2cc(NC(=O)C3CC3)ccc2OC[C@H](C)N(C(=O)c2ccncc2)C[C@H]1C	inactive
O=C(CSc1ncnc2c1cnn2-c1ccccc1)NC1CCS(=O)(=O)C1 (stereo not drawn)	inactive
Cc1cc(C(=O)NC(=S)Nc2ccccc2N2CCCC2)ccc1[N+](=O)[O-]	inactive
COc1ccc(NC(=O)N(C)C[C@H]2OCCCC[C@@H](C)Oc3ccc(N(C)C)cc3C(=O)N([C@H](C)CO)C[C@H]2C)cc1	inactive
CC=Cc1ccc2n(c1=O)C[C@H]1[C@H](CO)[C@@H](C(=O)NCc3ccc4c(c3)OCO4)[C@@H]2N1C(=O)C1CC1 (mixture of isomers)	inactive
CCC(=O)N1[C@@H]2Cn3c(ccc(C4=CCCCC4)c3=O)[C@H]1[C@@H](C(=O)N[C@H](C)c1ccccc1)[C@@H]2CO	inactive
CCC(=O)N[C@@H]1C=C[C@H](CC(=O)NCC2CCCCC2)O[C@H]1CO	inactive
O=C(CSc1ncnc2c1cnn2-c1ccc(Cl)cc1)NCc1ccc2c(c1)OCO2	inactive
CO[C@H]1CN(C)C(=O)c2ccc(NC(=O)C3CC3)cc2OC[C@@H](C)N(Cc2ccc(F)cc2)C[C@@H]1C	inactive
C[C@@H]1CN([C@@H](C)CO)C(=O)c2cc(C3=CCCCC3)cnc2O[C@H]1CN(C)C(=O)Cc1cccnc1	inactive
CN(C)C(=O)c1ccc(-c2ccc([C@H]3[C@H]4CN(CCC(F)(F)F)CCCCN4[C@H]3CO)cc2)cc1	inactive
CC(C)NC(=O)N(C)C[C@@H]1OCCCC[C@H](C)Oc2ccc(NC(=O)Cc3ccccc3)cc2C(=O)N([C@H](C)CO)C[C@H]1C	inactive

Structure (SMILES)	outcome
C[C@H]1CN([C@@H](C)CO)C(=O)Cc2cc(NC(=O)C3CC3)ccc2O[C@H]1CN(C)Cc1ccc(-c2ccccc2)cc1	inactive
Cc1cccc(C)c1NC(=O)C(C)N1CCCCC1 (stereo not drawn)	inactive
COc1ccc(CN(C)C[C@H]2OCCCC[C@@H](C)Oc3ccc(NC(=O)c4ccccc4)cc3C(=O)N([C@H](C)CO)C[C@@H]2C)cc1	inactive
C[C@H](CO)N1C[C@H](C)[C@H](CN(C)CC2CCCCC2)Oc2ccc(NC(=O)Nc3ccc4c(c3)OCO4)cc2C1=O	inactive
COc1cccc(S(=O)(=O)N2C[C@@H](O)COC[C@H]3O[C@H](CC(=O)N4CCN(C)CC4)CC[C@@H]32)c1	inactive
COCC(=O)N(C)C[C@@H]1Oc2ncc(C#CCC3CCCC3)cc2C(=O)N([C@@H](C)CO)C[C@H]1C	inactive
C[C@H](CO)N1C[C@H](C)[C@H](CN(C)Cc2ccncc2)Oc2ccc(NC(=O)CCC(F)(F)F)cc2C1=O	inactive
Cc1ccc(C)c(NC(=O)C2CCCN2C(=O)NC2CCCCC2)c1 (stereo not drawn)	inactive
CO[C@H](CN(C)Cc1cc(F)ccc1F)[C@@H](C)CN([C@@H](C)CO)S(=O)(=O)c1ccc(F)cc1	inactive
CC(=O)NC[C@H]1[C@@H](c2ccc(C3=CCCC3)cc2)[C@@H](CO)N1C(=O)NC(C)C	inactive
C[C@H](CO)N1C[C@H](C)[C@H](CN(C)S(=O)(=O)c2ccccc2)Oc2ccc(NS(=O)(=O)c3ccc(F)cc3)cc2C1=O	inactive
CCOc1cc(/C=N/NC(=O)CCCC(=O)NC2CCCCC2)ccc1O	inactive
CN1C(=O)N[C@@H]2c3ccccc3O[C@@]1(C)[C@@H]2COC(=O)c1ccccc1	inactive
CCS(=O)(=O)N1CCCCN2[C@H](C1)[C@@H](c1ccc(-c3ccc(C#N)cc3)cc1)[C@@H]2CO	inactive
CO[C@H]1CN(C)C(=O)c2cc(NC(=O)c3ccccc3F)ccc2OC[C@H](C)N(C(C)=O)C[C@H]1C	inactive
COc1ccc(NC(=O)N(C)C[C@H]2OCCCC[C@@H](C)Oc3ccc(NC(=O)c4ccccc4)cc3C(=O)N([C@@H](C)CO)C[C@H]2C)cc1	inactive
Cc1ccc(N(CC(N)=O)S(=O)(=O)c2ccc(F)cc2)cc1	inactive
O=C(CSc1ncnc2c1cnn2-c1ccccc1Cl)N1CCN(C(=O)c2ccco2)CC1	inactive
C[C@@H](NC(=O)C[C@H]1CC[C@@H](NC(=O)Cc2ccccn2)[C@@H](CO)O1)c1ccccc1	inactive
